Bioassay records: PubChem, Center for Chemical Genomics, University of Michigan
Dicer inh: inhibitors of Dicer pre-microRNA processing, primary screen, biochemical, cat-ELCCA, chemiluminescence; 47,000 tested, 6% active; cat-ELCCA pre-miR-21 Dicer processing; active compounds read high; z-score at 25 µM; AID 1347074, 2019; Endoribonuclease Dicer (Homo sapiens), Q9UPY3; in the data active = z-score above about 3, passing the limit was not always enough;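 also: higher signal means more uncleaved substrate so more Dicer inhibition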
Each line names hits and unclear results; the compound was inactive in the other large screens. The sample as a whole holds a higher share of hits than the screen did.

COc1ccc(OC)c(S(=O)(=O)N2CCC(C)CC2)c1	none
COc1cc(C2CC(=S)Nc3ccccc3S2)cc(OC)c1OC (configuration not stated)	none
O=C1C(=O)N(Cc2ccccc2)c2ccccc21	none
Cc1onc(-c2c(Cl)cccc2Cl)c1C(=O)Oc1cccc2cccnc12	none
CCOC(=O)C1=C(C)Nc2nc3ccccc3n2C1c1ccc(CC)cc1 (configuration not stated)	none
Cc1ccccc1-c1nc(NC(=O)CSc2ncnc3sc(C)c(C)c23)ns1	Dicer inh 3
C=CCN1C(=O)C2(/C(=C(/O)c3ccc(OC)cc3)C(=O)C(=O)N2CCCN(C)C)c2ccccc21 (configuration not stated)	Dicer inh 3.62
COc1ccc(C2CC(=O)C3=C(C2)Nc2ccccc2NC3c2cc(OC)ccc2OC)cc1 (configuration not stated)	none
Clc1ccccc1CSc1nnc2sc3ccccc3n12	none
c1ccc(Nc2ncnc3c2sc2ncccc23)cc1	none
CCOC(=O)c1nn(-c2ccccc2)c2nc(Nc3ccc(C)cc3)cc(=O)n12	none
Cc1ccc(C)c(S(=O)(=O)N(C(=O)c2ccncc2)c2ccc3oc(=O)sc3c2)c1	none
CCCCN1C(=O)C2(/C(=C(/O)c3ccc(OC)cc3)C(=O)C(=O)N2CCOC)c2ccccc21 (configuration not stated)	Dicer inh 3.7
Cc1n(CC(O)COc2cccc(Cl)c2)c2ccccc2[n+]1C (configuration not stated)	none
COc1ccc2cc(C(C)C(=O)Nc3cc(Cl)cc(Cl)c3)ccc2c1 (configuration not stated)	none
Cc1ccc(Cn2c(=O)oc3ccccc32)cc1	none
O=C(Nc1ccncc1)C1c2ccccc2Oc2ccccc21	none
CCOC(=O)c1[nH]c2ccc(F)cc2c1NC(C)=O	none
CCC(C)NC(=O)c1nn2c(c1Cl)NC(c1ccc(Cl)cc1)CC2C(F)(F)F (configuration not stated)	Dicer inh 4.9
CC(C)NC(=O)N1CCN(c2ccc(C(F)(F)F)cc2[N+](=O)[O-])CC1	none
CC1=C(C(=O)Nc2ccc(C)cn2)C(c2cccc(Br)c2)C2=C(CC(C)(C)CC2=O)N1 (configuration not stated)	none
O=c1c2cc(-c3ccccc3)sc2[nH]c(=S)n1-c1ccccc1	Dicer inh 4.1
CC(C)COC(=O)C(C)Oc1ccc2c(=O)c(Oc3ccccc3Cl)coc2c1 (configuration not stated)	none
C=CCn1c(SCc2n[nH]c(=S)n2C)nnc1-c1ccccc1	none
Cc1c(N)ccc2[nH]c(-c3ccc(N)cc3)nc12	Dicer inh 6.3
Clc1ccc2c(c1)NC(c1ccc3c(c1)OCO3)O2 (configuration not stated)	none
CC1(C)CC(=O)C2=C(C1)Nc1cc3c(cc1C2c1ccc(Cl)cc1)OCO3 (configuration not stated)	none
O=C(Nc1ccc(OC(F)(F)F)cc1)N1CCN(c2ccc([N+](=O)[O-])cn2)CC1	none
CN(/N=C/c1ccccc1Cl)c1ncc(C(F)(F)F)cc1Cl	none
COC(=O)c1c(C)[nH]c(C)c1-c1ccno1	none
COc1cccc(C2Nc3c(C)cccc3-c3cc(C)nn32)c1OC (configuration not stated)	none
O=C(Oc1cccc2cccnc12)c1ccc2c(c1)-c1ccccc1C2=O	none
Cc1cc(C)c2[nH]c(C(=O)NCc3ccccc3)cc2c1	none
CCOC(=O)CS/C(Nc1ccccc1C(F)(F)F)=C(/C#N)C(=O)OCC	none
O=C1c2c(O)ccc(O)c2C(=O)c2c(NCCNCCO)ccc(NCCNCCO)c21	Dicer inh 21
C=CCn1c2ccccc2c2nnc(SCCC)nc21	none
NN/C(=N\S(=O)(=O)c1ccc(-n2nc(C(F)(F)F)cc2-c2cccs2)cc1)N1CCCC1	none
O=C1/C(=C/c2cccs2)CS/C1=C/c1cccs1	none
O=C(NCc1sccc1COc1ccc(Cl)cc1)Nc1ccccc1F	Dicer inh 4.5
COC(=O)c1c(NC(=O)COc2cccc(Br)c2)sc2c1C(C(=O)OC)CC2 (configuration not stated)	none
COc1ccc(-c2noc(-c3cccc(OC)c3OC)n2)cc1	Dicer inh 4.1
Cc1cc(NCCCCO)n2c(nc3ccccc32)c1C#N	none
CN(C)c1cccc(N(C)C)c1CNC(=O)Nc1ccccc1	none
c1ccc(CCc2nn3c(COc4ccccc4)nnc3s2)cc1	none
CC(C)Cn1c(NCc2ccco2)nc2c1c(=O)[nH]c(=O)n2C	Dicer inh 4.5
CCOC(=O)c1cc(-c2ccccc2)sc1NC(=O)CSc1nnc(-c2ccco2)o1	none
Cc1ccccc1Cn1c(NCC2CCCO2)nc2c1c(=O)n(C)c(=O)n2C (configuration not stated)	none
Cc1ccsc1CNC(C)(C)CO	none
Nc1ccccc1SCC(O)COc1cccc(C(F)(F)F)n1 (configuration not stated)	none
CSc1ccc(-c2c(-c3cccs3)cc(-c3ccc(Cl)cc3)n2C)cc1	none
COC(=O)c1c(C)nc2n(CCN3CCCCC3)c3ccccc3n12	none
CC(C)c1ccc(S(=O)(=O)n2nnc3ccccc32)cc1	none
